Screens (PubChem BioAssay)
In the library only some 2.5% were active in any assay of this set; here they are far more common.
TMEM16A inh: inhibitors of mouse TMEM16A calcium-activated chloride channel. HEK293 TMEM16A/YFP iodide influx fluorescence, ionomycin. actives 1.2% (n = 310,000). Q8BHY3. normalized B-score (activity score, 25-100; higher = stronger inhibition) at 10 µM;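 active means ratio plate-corrected score three or more library SD toward inhibition, starting fluorescence score within five deviations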;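 further: score derived from kinetic fluorescence span divided by baseline fluorescence per well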
CHT inh: human CHT choline transport inhibition; Q9GZV3; CHT-expressing cells, membrane potential dye, choline response; stronger effect = lower value; B-score at 10 µM; actives 0.86% (n = 310,000);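 active means B-score over 3 SD under the library average, and starting fluorescence ratio not unusually high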;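 further: choline stimulus applied at its EC90 after an EC20 pre-addition; B-score computed on integrated fluorescence ratio after choline addition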
Target sequence (Q9GZV3 whole entry, looked up): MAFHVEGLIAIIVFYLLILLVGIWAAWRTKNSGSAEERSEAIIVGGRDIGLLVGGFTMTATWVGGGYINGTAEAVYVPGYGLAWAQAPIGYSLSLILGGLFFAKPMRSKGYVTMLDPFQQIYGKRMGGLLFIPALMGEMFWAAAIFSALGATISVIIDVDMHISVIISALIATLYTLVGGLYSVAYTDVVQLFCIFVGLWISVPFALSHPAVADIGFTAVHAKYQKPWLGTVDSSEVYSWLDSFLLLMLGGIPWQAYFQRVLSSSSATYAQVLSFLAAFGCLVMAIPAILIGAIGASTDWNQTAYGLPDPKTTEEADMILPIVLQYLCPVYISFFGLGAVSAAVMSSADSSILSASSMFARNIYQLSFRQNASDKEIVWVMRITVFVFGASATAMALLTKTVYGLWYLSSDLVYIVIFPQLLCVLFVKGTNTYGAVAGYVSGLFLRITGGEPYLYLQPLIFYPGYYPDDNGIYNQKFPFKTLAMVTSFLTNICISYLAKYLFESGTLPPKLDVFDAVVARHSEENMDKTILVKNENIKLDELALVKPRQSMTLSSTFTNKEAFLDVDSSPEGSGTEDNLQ
PKA-R2B act: activators of human PKA-R2B complex; P22694+P31323; PKA-R2B holoenzyme dissociation, Cy5-IP20 fluorescence polarization; R2B truncated from residue 108, S112A mutant; 0% DMSO only, 100% 113 µM cGMP; activation, % at 11.4 µM; actives 0.079% (n = 340,000); AID 504700;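 active means activation above a cutoff set at the mean over all compounds plus 3 SD, cut at about 18% in these data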;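 further: higher means more holoenzyme dissociation and a rise in polarization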
PKA-R1A act: activators of PKA-R1A complex | PKA-R1A dissociation, Cy5-IP20 fluorescence polarization; scaled: DMSO 0%, 113 µM cGMP 100% | activation, % at 11.4 µM | actives 0.083% (n = 340,000);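 active means percent activation above the mean of all tested compounds plus 3 SD, cut at about 19% in these data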;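 further: higher means more PKAc released from R1A so a rise in polarization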
ANO1 activ: activators or potentiators of mouse TMEM16A chloride channel. B-score at 10 µM. HEK293 TMEM16A/YFP-H148Q/I152L, iodide quench fluorescence; stronger effect = lower value. actives 0.3% (n = 340,000). AID 623877;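 active means fluorescence-ratio B-score plate-corrected deviation score at least 3 library SD below zero, with starting fluorescence score within 5 deviations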;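 further: channel opened by trigger with iodide after compound preincubation; score built on the fluorescence ratio of max minus min over baseline; more negative score means more quench and so TMEM16A activation or potentiation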
CHT PAM: allosterically activates the human high affinity choline transporter | B-score at 10 µM | CHT-expressing cells, membrane potential dye, choline EC20; stronger effect = higher value; LV-AA mutant CHT in HEK293 cells | actives 0.49% (n = 310,000) | Q9GZV3;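 active means initial fluorescence not abnormally high and integrated response B-score, plate-corrected, over 3 SD above library mean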
Active calls of the source: *.

What do the screens show for `Cc1c(CCOC(=O)c2cccc([N+](=O)[O-])c2)sc[n+]1CC(=O)c1ccccc1`?
TMEM16A inh: inactive; CHT inh: inactive; PKA-R2B act: -5; PKA-R1A act: 11; ANO1 activ: inactive; CHT PAM: inactive

How did CC(C)CCC(CCNCc1ccccn1)c1ccc2c(c1)OCO2 (centres undefined) do in these assays?
TMEM16A inh: inactive; CHT inh: inactive; PKA-R2B act: -7; PKA-R1A act: 0; ANO1 activ: inactive; CHT PAM: inactive

What do the screens show for `O=C1C=C(c2ccc(C(=O)O)cc2)C[C@@H](c2ccc3c(c2)OCO3)C1`?
PKA-R2B act: 7; PKA-R1A act: -1; ANO1 activ: inactive

How did Cc1ccnc(SCC(=O)NC2CCCCCC2)n1 do in these assays?
TMEM16A inh: inactive; CHT inh: inactive; PKA-R2B act: 1; PKA-R1A act: 2; ANO1 activ: inactive; CHT PAM: inactive

What do the screens show for `CCOC(=O)Cc1nn(Cc2nc(-c3ccc(C#N)cc3)cs2)c(=O)c2ccccc12`?
TMEM16A inh: 25*; CHT inh: inactive; PKA-R2B act: -1; PKA-R1A act: -6; ANO1 activ: inactive; CHT PAM: inactive

Results for Cc1ccccc1CC1SC(N)=NC1=O (centres undefined) ?
TMEM16A inh: inactive; CHT inh: inactive; PKA-R2B act: -2; PKA-R1A act: -5; ANO1 activ: inactive; CHT PAM: inactive

How did CC(Oc1ccccc1)C(=O)Nc1ccc(NC(=O)c2ccccc2)cc1 (centres undefined) do in these assays?
TMEM16A inh: inactive; CHT inh: inactive; PKA-R2B act: 5; PKA-R1A act: 3; ANO1 activ: inactive; CHT PAM: inactive

How did O=Cc1coc2c(ccc3ccccc32)c1=O do in these assays?
TMEM16A inh: inactive; CHT inh: -6.5*; CHT PAM: inactive

How did COc1cccc(OCC(=O)NNC(=S)Nc2ccc(Cl)cc2Cl)c1 do in these assays?
TMEM16A inh: 100*; CHT inh: inactive; PKA-R2B act: 0; PKA-R1A act: -11; ANO1 activ: inactive; CHT PAM: inactive

How did CC(=O)c1sc(Nc2nc3ccc(F)cc3s2)nc1C do in these assays?
TMEM16A inh: 25*; CHT inh: inactive; PKA-R2B act: 0; PKA-R1A act: -7; ANO1 activ: inactive; CHT PAM: inactive

How did CCCN1C(=S)c2ccccc2C1c1ccccc1 (centres undefined) do in these assays?
TMEM16A inh: inactive; CHT inh: inactive; PKA-R2B act: 1; PKA-R1A act: -3; ANO1 activ: inactive; CHT PAM: inactive

Results for CN(C)c1ccc(/C=C2\C(=N)N3N=C(CC(=O)N4CCCCC4)SC3=NC2=O)cc1 ?
TMEM16A inh: inactive; CHT inh: inactive; PKA-R2B act: -5; PKA-R1A act: 2; ANO1 activ: -5.5*; CHT PAM: inactive

What do the screens show for `Cc1ccc(-c2nn(C)c(=O)c3ccccc23)cc1CNS(C)(=O)=O`?
TMEM16A inh: inactive; CHT inh: inactive; PKA-R2B act: -11; PKA-R1A act: 0; ANO1 activ: inactive; CHT PAM: inactive

Results for CCn1cnc2sc(C(=O)N3CCN(Cc4ccc5c(c4)OCO5)CC3)c(C)c2c1=O ?
TMEM16A inh: 25*; CHT inh: inactive; CHT PAM: inactive

How did O=C(NCCC(=O)N1CCN(S(=O)(=O)c2ccccc2F)CC1)Nc1ccccc1 do in these assays?
PKA-R2B act: 11; PKA-R1A act: 1; ANO1 activ: inactive

What do the screens show for `COc1ccc(OCC(O)Cn2c(=N)n(CCN3CCCCC3)c3ccccc32)cc1` (centres undefined)?
TMEM16A inh: inactive; CHT inh: inactive; PKA-R2B act: -10; PKA-R1A act: -3; ANO1 activ: inactive; CHT PAM: inactive

What do the screens show for `CCOC(=O)Cc1csc(NC(=O)COc2ccc(N(C)S(=O)(=O)c3cccs3)cc2)n1`?
TMEM16A inh: 100*; CHT inh: inactive; PKA-R2B act: -15; PKA-R1A act: -2; ANO1 activ: inactive; CHT PAM: inactive

How did CS(=O)(=O)N1CCc2cc(-c3csc(NC(=O)Cc4ccccc4)n3)ccc21 do in these assays?
TMEM16A inh: 25*; CHT inh: inactive; PKA-R2B act: -6; PKA-R1A act: 6; ANO1 activ: inactive; CHT PAM: inactive

What do the screens show for `COc1ccc(OC)c(/C=N\NC(=O)CSc2nnc(CCCc3ccc(OC)c(C)c3)o2)c1`?
TMEM16A inh: 100*; CHT inh: inactive; PKA-R2B act: -6; PKA-R1A act: 3; ANO1 activ: inactive; CHT PAM: inactive

What do the screens show for `O=C1NC2(CCCCC2)OC12CCCCC2`?
PKA-R2B act: -7; PKA-R1A act: -10; ANO1 activ: inactive

What do the screens show for `Cc1cccc(C2(c3cccc(C)c3)CC2C(=O)Nc2ccc([N+](=O)[O-])cc2O)c1` (centres undefined)?
TMEM16A inh: 100*; CHT inh: inactive; PKA-R2B act: -18; PKA-R1A act: -7; ANO1 activ: inactive; CHT PAM: inactive

Results for Cc1ccc(N2C(=O)N(CC(=O)Nc3ccc(C)cc3C)C(=O)C2C)cc1 (centres undefined) ?
TMEM16A inh: inactive; CHT inh: inactive; PKA-R2B act: -6; PKA-R1A act: -3; ANO1 activ: inactive; CHT PAM: inactive

What do the screens show for `O=C(COC(=O)c1ccc(O)cc1O)NC(=O)NCc1ccccc1`?
PKA-R2B act: -4; PKA-R1A act: 2; ANO1 activ: inactive

What do the screens show for `CC1(C)CC(=O)C/C(=N\NC(=O)CCc2ccc(S(=O)(=O)N3CCOCC3)cc2)C1`?
TMEM16A inh: inactive; CHT inh: inactive; PKA-R2B act: -6; PKA-R1A act: -18; ANO1 activ: inactive; CHT PAM: inactive

How did Cc1ccc(OCc2nnc(SCc3nc4ccccc4[nH]3)n2Cc2ccco2)cc1 do in these assays?
TMEM16A inh: 100*; CHT inh: inactive; PKA-R2B act: -3; PKA-R1A act: -11; ANO1 activ: inactive; CHT PAM: inactive

What do the screens show for `O=C(CCCc1nc2ccccc2s1)NNC(=O)CCN1CCN(Cc2ccccc2)CC1`?
TMEM16A inh: inactive; CHT inh: inactive; PKA-R2B act: 6; PKA-R1A act: -5; ANO1 activ: -22*; CHT PAM: inactive
